# From PubChem BioAssay AID743433 (Vanderbilt Specialized Chemistry Center, 2014)
# Target: Metabotropic glutamate receptor 2 (Homo sapiens) (UniProt Q14416)
# Test: off-target activity check on mGlu2 receptor – cell-based, GIRK thallium flux, agonist curve fold shift, selectivity assay for mGlu8/mGlu7 PAM project, profiling panel (AID 743433)
# Settings: mGlu2/GIRK cells, agonist CRC shift, agonist EC50 fold shift, at 10 µM
# Sequence of Metabotropic glutamate receptor 2 (Homo sapiens) (Q14416 whole entry, looked up): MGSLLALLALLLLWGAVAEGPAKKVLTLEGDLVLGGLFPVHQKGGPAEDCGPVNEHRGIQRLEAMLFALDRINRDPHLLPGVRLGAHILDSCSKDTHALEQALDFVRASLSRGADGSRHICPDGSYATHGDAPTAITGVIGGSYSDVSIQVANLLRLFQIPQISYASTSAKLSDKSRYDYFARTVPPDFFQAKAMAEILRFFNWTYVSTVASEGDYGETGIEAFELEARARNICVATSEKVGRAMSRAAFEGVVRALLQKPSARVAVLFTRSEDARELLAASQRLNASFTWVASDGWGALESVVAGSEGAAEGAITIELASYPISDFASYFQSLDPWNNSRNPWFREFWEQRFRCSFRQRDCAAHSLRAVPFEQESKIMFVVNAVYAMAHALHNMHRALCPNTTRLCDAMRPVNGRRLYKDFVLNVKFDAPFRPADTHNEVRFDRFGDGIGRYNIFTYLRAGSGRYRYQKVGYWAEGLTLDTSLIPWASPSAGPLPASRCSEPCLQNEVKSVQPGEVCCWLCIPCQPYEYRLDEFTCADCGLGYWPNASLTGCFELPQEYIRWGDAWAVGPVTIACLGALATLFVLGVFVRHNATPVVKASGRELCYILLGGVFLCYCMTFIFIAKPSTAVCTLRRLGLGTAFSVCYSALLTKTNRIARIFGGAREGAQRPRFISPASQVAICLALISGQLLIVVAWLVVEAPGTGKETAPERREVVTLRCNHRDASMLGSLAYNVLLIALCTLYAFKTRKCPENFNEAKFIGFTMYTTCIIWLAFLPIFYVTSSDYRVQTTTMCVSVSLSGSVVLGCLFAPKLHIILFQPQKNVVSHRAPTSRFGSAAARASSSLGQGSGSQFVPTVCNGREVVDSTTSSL
compound,measurement,value
COC(=O)c1ccc(-n2c(C)cc(C(=O)CSc3ccc(NC(C)=O)cc3)c2C)cc1,fold shift,1
